Data from the supplement of paper PMC11732987, “Enantioselective OTUD7B fragment discovery through chemoproteomics screening and high-throughput optimisation” (Communications Chemistry, 2025).

Experiments:
Assay in all cases: log2 ratio of Biotin-Ahx-Ub-VS probe labelling (fragment/DMSO); higher = less target engagement (more negative = stronger competition), active = hit call of the paper (q ≤ 0.05, log2 ratio ≤ -1)
Settings in all cases: compound concentration: 200 uM; treatment time: 3 h
USP34 = USP34 (UniProt Q70CQ2)
Sequence of USP34 (Q70CQ2 whole entry, the tested form may be a part): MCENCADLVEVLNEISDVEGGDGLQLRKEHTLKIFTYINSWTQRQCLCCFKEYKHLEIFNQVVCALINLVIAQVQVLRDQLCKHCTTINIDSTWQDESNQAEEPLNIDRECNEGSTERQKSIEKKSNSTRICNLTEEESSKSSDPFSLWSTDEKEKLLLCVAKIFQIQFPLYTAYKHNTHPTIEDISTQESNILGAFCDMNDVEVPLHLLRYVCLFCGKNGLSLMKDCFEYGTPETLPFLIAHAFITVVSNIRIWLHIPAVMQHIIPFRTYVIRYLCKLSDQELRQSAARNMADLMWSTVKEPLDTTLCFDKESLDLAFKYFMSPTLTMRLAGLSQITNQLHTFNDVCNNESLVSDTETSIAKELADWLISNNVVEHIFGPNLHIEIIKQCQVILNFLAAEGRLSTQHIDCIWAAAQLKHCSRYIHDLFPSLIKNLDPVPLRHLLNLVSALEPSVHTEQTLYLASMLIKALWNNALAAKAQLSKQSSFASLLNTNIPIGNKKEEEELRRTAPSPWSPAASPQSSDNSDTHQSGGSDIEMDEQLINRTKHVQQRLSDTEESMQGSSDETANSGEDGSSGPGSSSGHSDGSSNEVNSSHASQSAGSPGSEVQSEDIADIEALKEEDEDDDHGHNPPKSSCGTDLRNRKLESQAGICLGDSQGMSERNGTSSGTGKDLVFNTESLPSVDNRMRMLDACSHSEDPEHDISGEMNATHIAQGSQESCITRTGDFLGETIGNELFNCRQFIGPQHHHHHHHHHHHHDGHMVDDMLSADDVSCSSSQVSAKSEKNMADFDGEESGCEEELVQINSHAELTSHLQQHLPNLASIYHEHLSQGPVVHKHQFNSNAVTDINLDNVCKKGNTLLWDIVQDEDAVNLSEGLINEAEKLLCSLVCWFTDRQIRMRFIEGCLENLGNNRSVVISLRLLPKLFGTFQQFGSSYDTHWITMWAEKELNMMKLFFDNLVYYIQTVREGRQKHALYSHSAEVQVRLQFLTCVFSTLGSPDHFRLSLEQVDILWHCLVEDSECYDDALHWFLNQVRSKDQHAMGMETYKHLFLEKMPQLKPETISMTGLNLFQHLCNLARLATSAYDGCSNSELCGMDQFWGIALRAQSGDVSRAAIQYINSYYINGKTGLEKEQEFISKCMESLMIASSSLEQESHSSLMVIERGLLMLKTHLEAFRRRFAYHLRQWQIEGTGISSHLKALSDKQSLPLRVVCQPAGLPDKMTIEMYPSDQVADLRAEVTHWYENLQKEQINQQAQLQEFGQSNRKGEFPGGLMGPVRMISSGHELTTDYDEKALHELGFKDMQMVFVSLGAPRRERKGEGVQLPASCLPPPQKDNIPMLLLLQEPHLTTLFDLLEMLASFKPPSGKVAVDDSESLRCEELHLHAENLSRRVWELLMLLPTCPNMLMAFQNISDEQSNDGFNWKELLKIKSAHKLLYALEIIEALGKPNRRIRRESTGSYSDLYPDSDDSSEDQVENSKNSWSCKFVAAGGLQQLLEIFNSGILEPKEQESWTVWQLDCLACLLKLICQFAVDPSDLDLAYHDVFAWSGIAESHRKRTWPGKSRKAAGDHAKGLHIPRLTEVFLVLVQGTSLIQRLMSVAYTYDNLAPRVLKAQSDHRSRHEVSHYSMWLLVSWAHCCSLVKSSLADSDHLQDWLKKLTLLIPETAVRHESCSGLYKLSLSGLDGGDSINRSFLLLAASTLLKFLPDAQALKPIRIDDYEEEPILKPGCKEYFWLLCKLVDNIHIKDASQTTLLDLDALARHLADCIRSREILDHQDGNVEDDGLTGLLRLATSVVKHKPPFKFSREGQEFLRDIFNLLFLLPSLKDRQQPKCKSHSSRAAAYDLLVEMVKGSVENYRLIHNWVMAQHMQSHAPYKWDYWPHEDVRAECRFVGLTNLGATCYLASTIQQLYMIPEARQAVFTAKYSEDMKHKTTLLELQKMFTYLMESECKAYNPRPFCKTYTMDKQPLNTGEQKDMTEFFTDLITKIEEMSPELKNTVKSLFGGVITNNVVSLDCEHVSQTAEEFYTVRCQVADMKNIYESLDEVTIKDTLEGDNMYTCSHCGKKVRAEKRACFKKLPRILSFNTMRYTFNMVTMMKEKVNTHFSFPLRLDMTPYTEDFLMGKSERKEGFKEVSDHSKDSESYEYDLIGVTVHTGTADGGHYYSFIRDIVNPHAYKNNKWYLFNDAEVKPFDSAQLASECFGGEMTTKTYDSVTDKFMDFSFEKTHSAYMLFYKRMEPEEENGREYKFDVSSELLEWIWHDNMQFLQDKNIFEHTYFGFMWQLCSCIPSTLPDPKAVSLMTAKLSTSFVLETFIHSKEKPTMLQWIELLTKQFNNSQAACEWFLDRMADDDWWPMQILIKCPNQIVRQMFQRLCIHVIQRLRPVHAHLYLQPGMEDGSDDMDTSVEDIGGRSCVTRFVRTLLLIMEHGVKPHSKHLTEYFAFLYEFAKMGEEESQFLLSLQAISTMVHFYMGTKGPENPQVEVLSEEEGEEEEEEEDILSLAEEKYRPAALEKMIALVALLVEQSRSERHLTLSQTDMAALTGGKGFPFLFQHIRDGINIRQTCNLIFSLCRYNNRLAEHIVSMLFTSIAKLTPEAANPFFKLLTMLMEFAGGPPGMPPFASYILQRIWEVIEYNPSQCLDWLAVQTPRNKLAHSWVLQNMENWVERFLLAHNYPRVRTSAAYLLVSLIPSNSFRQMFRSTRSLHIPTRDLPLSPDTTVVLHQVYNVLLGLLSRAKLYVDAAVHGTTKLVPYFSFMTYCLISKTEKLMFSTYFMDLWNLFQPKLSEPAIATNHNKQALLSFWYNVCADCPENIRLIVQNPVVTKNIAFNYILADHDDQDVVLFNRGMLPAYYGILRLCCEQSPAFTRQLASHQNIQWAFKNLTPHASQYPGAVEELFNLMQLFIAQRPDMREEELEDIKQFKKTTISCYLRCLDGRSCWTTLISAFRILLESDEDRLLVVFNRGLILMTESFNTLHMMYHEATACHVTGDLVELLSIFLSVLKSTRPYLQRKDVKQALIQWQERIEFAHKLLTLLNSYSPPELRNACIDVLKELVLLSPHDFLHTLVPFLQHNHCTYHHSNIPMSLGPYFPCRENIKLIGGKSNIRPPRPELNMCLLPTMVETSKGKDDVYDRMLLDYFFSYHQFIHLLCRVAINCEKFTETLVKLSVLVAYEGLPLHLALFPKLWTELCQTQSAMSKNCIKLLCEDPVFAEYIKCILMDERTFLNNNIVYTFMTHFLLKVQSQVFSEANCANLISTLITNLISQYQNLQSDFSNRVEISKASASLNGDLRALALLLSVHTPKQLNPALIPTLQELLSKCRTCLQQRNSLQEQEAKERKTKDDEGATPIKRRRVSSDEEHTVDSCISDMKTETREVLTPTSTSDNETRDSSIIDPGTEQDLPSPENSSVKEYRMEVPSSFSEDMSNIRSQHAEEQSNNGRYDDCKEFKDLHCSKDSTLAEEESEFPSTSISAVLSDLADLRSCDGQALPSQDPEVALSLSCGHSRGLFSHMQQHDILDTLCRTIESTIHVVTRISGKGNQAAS
Outline: (§1)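 Triplicate samples of HEK293T lysate, 495 µg each, received fragment at 200 µM or vehicle for 3 h, followed by Biotin-Ahx-Ub-VS (0.5 µM final) for 1 h. After NeutrAvidin enrichment of labelled DUBs and LysC/trypsin digestion, peptides were run by diaPASEF LC-MS/MS. The values are average log2 fragment/vehicle ratios from global-median-normalised Spectronaut label-free quantities, tested by unpaired t-test on proteins having ≥2 unique peptides.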

USP36 = target: T1, USP36 (UniProt Q9P275)
T1 sequence (whole entry): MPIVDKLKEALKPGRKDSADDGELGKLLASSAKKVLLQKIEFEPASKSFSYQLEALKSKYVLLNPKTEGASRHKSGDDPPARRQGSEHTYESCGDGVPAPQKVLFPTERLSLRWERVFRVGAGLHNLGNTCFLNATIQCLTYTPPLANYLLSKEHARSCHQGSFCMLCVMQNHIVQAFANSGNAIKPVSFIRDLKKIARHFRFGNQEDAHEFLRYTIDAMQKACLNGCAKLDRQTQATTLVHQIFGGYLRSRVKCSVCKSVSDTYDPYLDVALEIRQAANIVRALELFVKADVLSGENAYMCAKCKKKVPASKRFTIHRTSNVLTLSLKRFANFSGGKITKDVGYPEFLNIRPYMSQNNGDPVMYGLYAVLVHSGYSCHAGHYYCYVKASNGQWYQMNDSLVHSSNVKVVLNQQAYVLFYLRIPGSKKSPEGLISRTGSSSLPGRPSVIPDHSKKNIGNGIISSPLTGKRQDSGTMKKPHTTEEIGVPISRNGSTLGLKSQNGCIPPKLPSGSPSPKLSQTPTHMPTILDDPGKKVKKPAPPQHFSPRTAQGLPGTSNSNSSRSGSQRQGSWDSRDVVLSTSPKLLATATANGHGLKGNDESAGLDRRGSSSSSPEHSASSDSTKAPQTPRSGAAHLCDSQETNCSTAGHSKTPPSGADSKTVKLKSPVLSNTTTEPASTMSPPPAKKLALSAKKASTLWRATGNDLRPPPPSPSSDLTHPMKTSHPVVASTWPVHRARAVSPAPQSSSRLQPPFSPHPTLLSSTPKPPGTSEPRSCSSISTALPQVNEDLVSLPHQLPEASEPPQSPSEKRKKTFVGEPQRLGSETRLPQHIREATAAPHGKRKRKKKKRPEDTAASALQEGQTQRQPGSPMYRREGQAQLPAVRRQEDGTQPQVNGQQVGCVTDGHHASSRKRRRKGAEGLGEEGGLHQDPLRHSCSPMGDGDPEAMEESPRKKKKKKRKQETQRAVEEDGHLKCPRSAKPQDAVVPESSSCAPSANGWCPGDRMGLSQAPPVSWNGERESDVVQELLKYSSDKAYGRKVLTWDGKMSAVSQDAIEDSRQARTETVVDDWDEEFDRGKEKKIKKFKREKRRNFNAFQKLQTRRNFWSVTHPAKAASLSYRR
Outline: as §1

USP38 = target: T2, USP38 (UniProt Q8NB14)
T2 sequence (whole entry): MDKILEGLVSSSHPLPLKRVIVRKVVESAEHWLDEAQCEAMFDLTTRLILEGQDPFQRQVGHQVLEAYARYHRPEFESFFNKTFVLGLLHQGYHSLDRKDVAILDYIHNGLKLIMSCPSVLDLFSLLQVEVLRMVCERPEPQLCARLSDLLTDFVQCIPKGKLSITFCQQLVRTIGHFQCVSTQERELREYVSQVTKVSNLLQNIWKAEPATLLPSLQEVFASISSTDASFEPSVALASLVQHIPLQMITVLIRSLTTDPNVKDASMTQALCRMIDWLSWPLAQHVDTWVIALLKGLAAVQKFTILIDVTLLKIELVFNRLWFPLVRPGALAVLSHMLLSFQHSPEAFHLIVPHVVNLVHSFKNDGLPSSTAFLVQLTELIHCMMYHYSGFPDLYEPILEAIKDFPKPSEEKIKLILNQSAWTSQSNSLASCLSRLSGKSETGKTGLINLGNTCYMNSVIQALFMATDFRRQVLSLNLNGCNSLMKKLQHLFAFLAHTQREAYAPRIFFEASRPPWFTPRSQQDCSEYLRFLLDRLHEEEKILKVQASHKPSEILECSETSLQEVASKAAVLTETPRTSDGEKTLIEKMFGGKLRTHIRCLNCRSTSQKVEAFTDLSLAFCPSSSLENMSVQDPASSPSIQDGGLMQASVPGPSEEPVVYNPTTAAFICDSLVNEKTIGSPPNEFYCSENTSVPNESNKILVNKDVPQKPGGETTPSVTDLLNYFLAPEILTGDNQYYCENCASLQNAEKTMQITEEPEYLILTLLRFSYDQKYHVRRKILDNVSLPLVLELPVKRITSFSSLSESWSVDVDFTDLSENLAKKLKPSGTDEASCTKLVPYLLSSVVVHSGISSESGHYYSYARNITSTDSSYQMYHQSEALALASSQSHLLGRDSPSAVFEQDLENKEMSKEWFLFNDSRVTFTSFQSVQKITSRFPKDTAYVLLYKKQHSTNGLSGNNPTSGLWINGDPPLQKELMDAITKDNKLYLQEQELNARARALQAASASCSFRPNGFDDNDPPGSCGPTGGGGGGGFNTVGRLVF
Outline: as §1

USP39 = target: T3, USP39 (UniProt Q53GS9)
T3 sequence (whole entry): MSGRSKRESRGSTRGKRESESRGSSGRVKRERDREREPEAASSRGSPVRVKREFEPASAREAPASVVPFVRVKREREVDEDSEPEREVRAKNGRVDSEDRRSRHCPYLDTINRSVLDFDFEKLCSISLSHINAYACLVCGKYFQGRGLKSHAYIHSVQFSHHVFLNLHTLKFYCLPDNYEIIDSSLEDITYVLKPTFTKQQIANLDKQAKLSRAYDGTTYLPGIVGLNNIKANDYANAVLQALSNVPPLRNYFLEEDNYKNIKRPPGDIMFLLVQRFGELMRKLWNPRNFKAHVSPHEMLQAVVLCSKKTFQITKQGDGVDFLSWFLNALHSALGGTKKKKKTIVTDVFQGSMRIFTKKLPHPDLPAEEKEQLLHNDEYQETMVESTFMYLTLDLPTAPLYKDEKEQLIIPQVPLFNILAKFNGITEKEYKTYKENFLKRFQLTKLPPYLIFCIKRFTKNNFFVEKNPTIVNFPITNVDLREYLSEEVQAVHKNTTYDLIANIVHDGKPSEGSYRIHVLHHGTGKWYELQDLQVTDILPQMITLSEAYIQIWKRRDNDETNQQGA
Outline: as §1

USP4 = target: T4, USP4 (UniProt Q13107)
T4 sequence (whole entry): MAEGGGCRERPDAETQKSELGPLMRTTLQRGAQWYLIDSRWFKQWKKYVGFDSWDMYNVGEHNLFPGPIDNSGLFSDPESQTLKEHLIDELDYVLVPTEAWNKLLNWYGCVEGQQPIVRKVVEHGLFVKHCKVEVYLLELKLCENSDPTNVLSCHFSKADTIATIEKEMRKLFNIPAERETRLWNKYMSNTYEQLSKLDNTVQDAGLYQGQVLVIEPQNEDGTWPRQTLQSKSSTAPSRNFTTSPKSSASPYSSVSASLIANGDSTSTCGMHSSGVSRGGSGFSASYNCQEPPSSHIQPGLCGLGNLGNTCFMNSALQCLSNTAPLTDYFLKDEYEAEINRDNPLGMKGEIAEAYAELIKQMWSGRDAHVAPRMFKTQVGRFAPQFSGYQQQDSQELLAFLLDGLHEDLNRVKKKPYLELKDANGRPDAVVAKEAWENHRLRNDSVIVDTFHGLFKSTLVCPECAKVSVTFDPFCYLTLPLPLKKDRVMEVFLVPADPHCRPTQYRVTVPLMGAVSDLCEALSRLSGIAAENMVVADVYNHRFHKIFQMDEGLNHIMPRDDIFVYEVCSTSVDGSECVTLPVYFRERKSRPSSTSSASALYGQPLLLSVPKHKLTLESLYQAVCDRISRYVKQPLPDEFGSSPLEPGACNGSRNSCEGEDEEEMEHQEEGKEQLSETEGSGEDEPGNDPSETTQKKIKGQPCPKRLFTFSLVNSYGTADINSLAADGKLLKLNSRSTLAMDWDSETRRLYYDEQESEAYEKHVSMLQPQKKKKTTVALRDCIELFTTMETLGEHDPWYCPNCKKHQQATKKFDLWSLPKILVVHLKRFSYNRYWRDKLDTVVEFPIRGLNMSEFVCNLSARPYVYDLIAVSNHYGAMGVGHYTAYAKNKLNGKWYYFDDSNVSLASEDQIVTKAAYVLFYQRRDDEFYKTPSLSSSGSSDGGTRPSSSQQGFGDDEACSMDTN
Outline: as §1

Measured: log2 ratio of Biotin-Ahx-Ub-VS probe labelling

O=C(CCl)N1CCCCCC1c1ncon1 (stereo not given)
inactive: USP34 0.0612 | USP36 -0.0657 | USP38 0.0218 | USP39 -0.043 | USP4 -0.0581
